{
  "source": "PubChem BioAssay AID1345083",
  "about": "(National Center for Advancing Translational Sciences (NCATS), 2018)",
  "note": "Out of some 94,000 compounds screened, about 6,200 (6.6%) were called active. Inconclusive results (about 31%) are left out. The full list was thinned out, with actives kept by preference. Values without a mark were called inactive. Calls come from the whole dose curve; as a rule, active = well fitted inhibition curve with a large enough effect; inconclusive = small, poorly fitted or top-dose-only effect; inactive = flat fitted curve, though single readings scatter. % is set by controls: 0 for no effect and ±100 for the full control effect; potency is the fitted concentration of half-maximal effect.",
  "data": [
    {"assay": "Cytotoxic Profiling in HEK 293 Cell Line of Diverse Libraries Using Quantitative High-Throughput Screening; note: nearly all actives have a fitted effect of over 60% in size", "settings": "HEK 293 viability, ATP luminescence (CellTiter-Glo), 48-72 h; series mostly up to 115 µM; activity change, negative = cytotoxicity: at the top concentration", "method_in_brief": "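HEK 293 cells seeded at 250 cells/well were exposed to compound for 48 or 72 hr at 37 degree Celsius. Viability taken as ATP content by CellTiter-Glo luminescence.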", "values": [
      {"smiles": "Cc1noc(C)c1[S+](=O)([O-])NC1CCN(Cc2cccc(-c3ccc(F)c(F)c3)c2)CC1", "Potency": "25.1 µM (active)"},
      {"smiles": "COc1ccc(-c2ccc(C(=O)NCc3ccccc3Cl)cc2)nn1", "activity change, negative = cytotoxicity": "-9.88% [at 172 µM]"},
      {"smiles": "CNC(=O)c1cc(C)nc2onc(C3CCCN3C(=O)Cc3ccc(F)cc3)c12", "note": "(configuration not stated)", "activity change, negative = cytotoxicity": "-7.3%"},
      {"smiles": "COC(=O)[C@@H]1Cc2ncn(Cc3ccc(OC)cc3)c2CN1S(C)(=O)=O", "activity change, negative = cytotoxicity": "-6.58% [at 172 µM]"},
      {"smiles": "COCCOCc1nc(C2CCN(C(=O)c3ccncc3)CC2)no1", "activity change, negative = cytotoxicity": "-0.248%"},
      {"smiles": "O=C1CCN(C(=O)[C@@H](Cc2ccccc2)NS(=O)(=O)c2cccc3cccnc23)CCOCCN1", "activity change, negative = cytotoxicity": "1.59%"},
      {"smiles": "COc1ccc(Nc2ccnc(N3CCCC(C(=O)NCc4ccc(C(F)(F)F)cc4)C3)n2)cc1", "note": "(configuration not stated)", "Potency": "20 µM (active)"},
      {"smiles": "CN1C(=O)c2cccn2CC1C(=O)NC1CCN(Cc2ccccc2)CC1", "note": "(configuration not stated)", "activity change, negative = cytotoxicity": "-2.33%"},
      {"smiles": "CN1C[C@@H](NC(=O)c2ccccc2)C[C@H]1c1nc(-c2ccccc2)no1", "activity change, negative = cytotoxicity": "-13.3% [at 172 µM]"},
      {"smiles": "CCn1cnnc1CC1CCN(C(=O)C2CCN(Cc3nc(-c4cccc(C)c4)oc3C)CC2)CC1", "activity change, negative = cytotoxicity": "-24.6%"},
      {"smiles": "CN(Cc1ccc(OC(F)(F)F)cc1)C(=O)C1(C)CCOCC1", "activity change, negative = cytotoxicity": "-28%"},
      {"smiles": "Cc1noc(C)c1[S+](=O)([O-])N1CCn2c(nnc2C2CCCNC2)C1", "note": "(configuration not stated)", "activity change, negative = cytotoxicity": "-2.98%"},
      {"smiles": "CCOCc1nc(C2CCCN(C(=O)NC(C)C)C2)no1", "note": "(configuration not stated)", "activity change, negative = cytotoxicity": "6.9%"},
      {"smiles": "O=C(Cn1cccc1-c1nc(-c2ccc(F)cc2)no1)Nc1cc(F)cc(F)c1", "activity change, negative = cytotoxicity": "-13.6%"},
      {"smiles": "O=C(NCC1CCCO1)c1csc(N2CCN(c3ccccc3F)CC2)n1", "note": "(configuration not stated)", "Potency": "89.1 µM (active)"},
      {"smiles": "Cc1noc(C)c1[S+](=O)([O-])N1CC(Oc2ccc(F)c(F)c2)C1", "activity change, negative = cytotoxicity": "-8.54%"},
      {"smiles": "COc1ncc(CN2CCc3ncc(C(=O)Nc4ccccc4)n3CC2)cn1", "activity change, negative = cytotoxicity": "3.76% [at 172 µM]"},
      {"smiles": "COc1cccc(CNC(=O)Cn2ccn3nc(-c4ccc(F)cc4)c(CO)c3c2=O)c1", "activity change, negative = cytotoxicity": "-4.92%"},
      {"smiles": "CNC(=O)c1cc(C)nc2onc(C3CCCN3C(=O)C3CCCC3)c12", "note": "(configuration not stated)", "activity change, negative = cytotoxicity": "-7.89%"},
      {"smiles": "CC1=C[C@@H](CNC(=O)C2CCCCC2)[C@H](C(C)C)C[C@H]1Cc1nc2ccc(F)cc2[nH]1", "Potency": "28.2 µM (active)"},
      {"smiles": "COc1ccc(NC(=O)c2ccc3c(c2)N(S(C)(=O)=O)CC3)cc1OC", "outcome": "inactive"},
      {"smiles": "CN1CCC(C(=O)N2CC(F)(F)C[C@H]2c2nc(C3CC3)no2)CC1", "activity change, negative = cytotoxicity": "1.09%"},
      {"smiles": "CC(C)CN1CC2(CCN(C(=O)c3conc3-c3ccccc3)CC2)CC1=O", "activity change, negative = cytotoxicity": "3.69%"},
      {"smiles": "CC(C)N1C[C@H](O)C[C@H]1c1nnc2n1CCN(C(=O)c1ccccn1)CC2", "activity change, negative = cytotoxicity": "-14.3%"},
      {"smiles": "Cn1ncc2c(C(=O)Nc3ccc(F)cc3)cc(-c3ccc(Cl)cc3Cl)nc21", "activity change, negative = cytotoxicity": "0.727%"},
      {"smiles": "COc1ccc(-c2ccc(C(=O)N3CCN(C(=O)c4ccccc4OC)CC3)cc2)nn1", "activity change, negative = cytotoxicity": "0.833%"},
      {"smiles": "FC(F)(F)c1ccc(CN2CCn3c(nnc3-c3ccccc3)C2)cc1", "Potency": "89.1 µM (active)"},
      {"smiles": "CC(=O)N1Cc2ccccc2CC2(CCCN(Cc3ccncc3)C2)C1", "note": "(configuration not stated)", "activity change, negative = cytotoxicity": "-1.66%"},
      {"smiles": "CC(=O)N1CCC(Oc2ccc(Cl)cc2C(=O)N2CCN(CC3CC3)CC2)CC1", "activity change, negative = cytotoxicity": "-0.051%"},
      {"smiles": "O=C(NCc1cccnc1)C1CCCN(c2ccnc3ccnn23)C1", "note": "(configuration not stated)", "activity change, negative = cytotoxicity": "-27.3%"},
      {"smiles": "CC(C)c1nc(CCNC(=O)[C@H]2CNC[C@@H](C(=O)N3CCCC3)C2)cs1", "activity change, negative = cytotoxicity": "-4.75%"},
      {"smiles": "CN1CCN(C(=O)CC2=C3CCCCC3NC2=O)CC1", "note": "(configuration not stated)", "activity change, negative = cytotoxicity": "-0.271%"},
      {"smiles": "CC1(C(=O)N2CCN(Cc3ccccc3)CC2)CCOCC1", "activity change, negative = cytotoxicity": "-6.51% [at 172 µM]"},
      {"smiles": "COc1ccc(CC(=O)N2CCC(Cc3nc(-c4ccccc4)no3)CC2)cc1OC", "Potency": "35.5 µM (active)"},
      {"smiles": "CN1[C@@H](CCC(=O)NCc2ccccc2)CNC(=O)[C@@H]2[C@H]1CCN2Cc1csnn1", "activity change, negative = cytotoxicity": "0.839% [at 172 µM]"},
      {"smiles": "CCOC(=O)C1CC1CN1CCCC12Cc1ccccc1CNC2=O", "note": "(configuration not stated)", "activity change, negative = cytotoxicity": "-17.2%"},
      {"smiles": "CC(C)S(=O)(=O)N1CCC(N2CC(OCC3CC3)C23CCCCC3)CC1", "note": "(configuration not stated)", "activity change, negative = cytotoxicity": "-25.7%"},
      {"smiles": "O=C(c1ccccc1Cl)N1CCCN(c2cc(-c3ccc(F)cc3)[nH]n2)CC1", "Potency": "44.7 µM (active)"},
      {"smiles": "Cc1cc(C)cc(-c2ccc(CN3CCCC(NC(=O)c4ccccc4)C3)cc2)c1", "note": "(configuration not stated)", "Potency": "28.2 µM (active)"},
      {"smiles": "Brc1cccc(-c2noc(-c3nc(-c4ccncc4)no3)n2)c1", "activity change, negative = cytotoxicity": "4.91%"},
      {"smiles": "COCCOCC(=O)N1CCCC(c2nc(-c3cccnc3)no2)CCNC(=O)CC1", "note": "(configuration not stated)", "activity change, negative = cytotoxicity": "-1.25%"},
      {"smiles": "COc1ccccc1CC(=O)NCc1nnc2c(-c3nc(C(C)C)no3)cccn12", "activity change, negative = cytotoxicity": "-10%"},
      {"smiles": "CC1=C[C@@H](CC#N)[C@H](C(C)C)C[C@H]1CC(=O)N1CCN(C)CC1", "activity change, negative = cytotoxicity": "-28.2% [at 172 µM]"},
      {"smiles": "CN(C)CCNC(=O)c1nc2nc(-c3ccccc3)c(-c3cccc(F)c3)cc2n1C", "Potency": "50.1 µM (active)"},
      {"smiles": "CCc1nc2c(c(-c3ccc(OC)cc3)n1)CCN(CC1CCCCC1)CC2", "activity change, negative = cytotoxicity": "-20.6%"},
      {"smiles": "CCCC(=O)N(C)CC1CCOCC1", "activity change, negative = cytotoxicity": "9.81%"},
      {"smiles": "CS(=O)(=O)N1CCCN(C(=O)Cc2cccc(F)c2)CCNC(=O)CC1c1ccccc1", "note": "(configuration not stated)", "activity change, negative = cytotoxicity": "-0.201%"}
    ]}
  ]
}
